# In PubChem BioAssay AID488969 (Vanderbilt High Throughput Screening Facility, 2010):
# Over roughly 110,000 compounds, “z-score” has its median near -0.1; the highest 2% begin near 2. The sample as a whole holds a higher share of the highest values than the screen did. The source made the active and inactive calls.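 How the source made its calls: active means z-score in the third read window above 3 or below -3; inactive means the rest.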
# Biological target: Metabotropic glutamate receptor 8 (Rattus norvegicus) (UniProt P70579)
# Sequence (P70579 whole entry, looked up): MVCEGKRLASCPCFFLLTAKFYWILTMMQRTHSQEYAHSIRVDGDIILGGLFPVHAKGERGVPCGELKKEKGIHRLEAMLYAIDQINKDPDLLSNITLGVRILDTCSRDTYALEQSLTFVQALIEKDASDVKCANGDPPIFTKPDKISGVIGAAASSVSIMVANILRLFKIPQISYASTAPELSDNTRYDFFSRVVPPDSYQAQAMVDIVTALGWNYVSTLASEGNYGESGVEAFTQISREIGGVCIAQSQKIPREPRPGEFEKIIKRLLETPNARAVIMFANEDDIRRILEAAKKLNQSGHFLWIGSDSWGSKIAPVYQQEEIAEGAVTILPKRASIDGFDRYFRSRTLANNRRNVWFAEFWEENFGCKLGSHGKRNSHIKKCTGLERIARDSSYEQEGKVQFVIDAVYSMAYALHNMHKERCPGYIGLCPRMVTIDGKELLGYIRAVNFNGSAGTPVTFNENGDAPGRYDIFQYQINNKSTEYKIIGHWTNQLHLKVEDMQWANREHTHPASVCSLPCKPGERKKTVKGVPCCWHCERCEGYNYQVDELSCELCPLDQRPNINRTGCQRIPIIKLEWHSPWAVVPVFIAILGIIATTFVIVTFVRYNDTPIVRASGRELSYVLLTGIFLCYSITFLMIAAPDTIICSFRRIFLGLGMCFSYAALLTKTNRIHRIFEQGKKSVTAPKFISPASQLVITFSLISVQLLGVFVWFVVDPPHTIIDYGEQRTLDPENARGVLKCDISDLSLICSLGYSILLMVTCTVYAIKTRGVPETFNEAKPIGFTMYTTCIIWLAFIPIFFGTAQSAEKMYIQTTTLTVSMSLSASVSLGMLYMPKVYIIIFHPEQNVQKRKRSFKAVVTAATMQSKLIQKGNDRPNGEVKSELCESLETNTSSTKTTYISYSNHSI
# Experiment: rat mGluR8 modulators via GIRK flux, primary screen, cell-based, thallium flux, HTS (AID 488969)
# Conditions: HEK293 rat mGluR8, GIRK (G protein-gated inwardly rectifying potassium channel) thallium flux, FluoZin2; at 10 µM; stronger effect = higher value; submaximal glutamate (EC20) added with thallium
row,SMILES,z-score
1,Cc1nn(CC(=O)NCc2cccc3ccccc23)c(=O)c2ccccc12,-0.0519
2,O=C(O)CCC(=O)NC1CCCCCCC1,3.34 (active)
3,CC(NC(=O)c1ccccc1)C(=O)NC1=NCCS1 (configuration not stated),0.0634
4,Cn1c(=O)c2c(O)cc(=O)[nH]c2n(-c2ccccc2)c1=O,-0.00781
5,O=C(COc1ccccc1)Nc1nccs1,1.35
6,Cc1cc(C(=O)NNC(=S)NC(C)c2ccccc2)cs1 (configuration not stated),-0.281
7,COC(=O)c1ccc(/C=N/NC(=O)CC(=O)NC(C)C)cc1,-0.108
8,O=C(CCCOc1ccc(Cl)cc1Cl)Nc1cccnc1,-0.0915
9,Cc1ccc2c(Cn3cc(C(F)(F)F)cc(Cl)c3=O)cc(=O)oc2c1,-0.249
10,OC1(c2ccc(OC(F)F)cc2)CSC(=Nc2cccnc2)N1C1CC1 (configuration not stated),-0.02
11,CCCCCCCn1ccc(=N)cc1,-0.268
12,Cc1ccc(NC(=S)N/C(=N/S(=O)(=O)c2ccccc2)c2ccccc2)cc1,1.36
13,O=C(CN=C1NC(=O)C(c2ccccc2)(c2ccccc2)N1)NCc1ccc(F)cc1,-0.114
14,CC(C)CCNC(=O)C(C)N(C(=O)Cn1nnc(-c2ccc(F)cc2)n1)C1CCCC1 (configuration not stated),2.82
15,NS(=O)(=O)c1ccc(CCN2C(=O)/C(=C\c3ccc(Cl)cc3)SC2=S)cc1,0.283
16,Cc1nc2ccccc2n1CCc1nc2c3ccccc3nc(=S)n2[nH]1,-0.257
17,Cc1cccc(-c2noc(CCCC(=O)N3CCOCC3)n2)c1,-0.139
18,CCc1sc(C(=O)Nc2ccc(F)cc2C)cc1C,-0.0957
19,O=S(=O)(c1ccc(Cl)cc1)N1CCN(C(=S)Nc2ccc(F)c(Cl)c2)CC1,0.862
20,Fc1ccccc1NC(=S)NCCc1ccccc1,0.134
21,O=C(CCSc1nc(-c2ccc3c(c2)OCO3)cc(C(F)(F)F)n1)NCc1ccco1,0.587
22,CCN(CC)CCNC(=O)c1cc2c(=O)n(C)c3ccccc3c2n1C,1.25
23,Cc1ccc(-c2n[nH]c(=S)n2/N=C/c2cccn2C)cc1,1.02

row,SMILES,z-score
1,CCc1cccc(OCC(=O)Nc2ccc(S(=O)(=O)Nc3onc(C)c3C)cc2)c1,-0.0589
2,O=c1c2ccc(Cl)cc2nc(-c2cccc(C(F)(F)F)c2)n1O,10.9 (active)
3,Cc1ccc(NC(=O)N2CCc3ccccc32)cc1,1.99
4,C1=CN2CCC1C(c1ccccc1)C2 (configuration not stated),2.05
5,COc1ccc(-c2nnc(SCC(=O)N3CCCC3)o2)cc1OC,0.322
6,CC1CC(C)CN(CCCNC(=O)Cn2ncc3c(=O)oc4ccccc4c32)C1 (configuration not stated),-0.462
7,CC(/C=N/n1c(-c2ccco2)n[nH]c1=S)=C\c1ccco1,0.1
8,CC(C)COP(=O)(c1ccc(N(C)C)cc1)C(O)c1ccccn1 (configuration not stated),0.147
9,O=C(Oc1ccc(Cl)c2cccnc12)c1cccc([N+](=O)[O-])c1,0.0891
10,O=C1CC(c2ccccc2)CC(O)=C1C=NCc1ccccc1 (configuration not stated),-0.229
11,Cc1cccc(C)c1OCC(O)CN1CCC(CN2C(=O)c3cccc4cccc(c34)C2=O)CC1 (configuration not stated),2.99
12,COc1cc2nc(-c3ccc(Br)o3)oc(=O)c2cc1OC,-1.58
13,CC(=O)OCC(=O)Nc1ccc(N=Nc2ccccc2)cc1,0.277
14,O=C(Nc1ccccc1)N1CCOCC1,-0.206
15,CC(NC(=O)COc1ccccc1)C(=O)NC1=NCCS1 (configuration not stated),3.96 (active)
16,Cc1ccc(C(=O)NC(=S)NNC(=O)c2ccccc2[N+](=O)[O-])cc1,0.414
17,CN(C)c1ccc(P(=O)(Nc2ccc([N+](=O)[O-])cc2)N2CCOCC2)c(NC(=O)c2cccs2)c1 (configuration not stated),-0.185
18,Cc1ccc(-n2nnnc2-c2ccco2)cc1,-0.111
19,CCC/C(=N/NC(=O)c1csc(C)c1C)c1ccc(Cl)s1,5.92 (active)
20,CCOC(=O)c1cnc(-c2ccccc2)nc1Oc1ccc(C)cc1,2.4
21,Cc1ccccc1C(=O)NC(=S)Nc1ccc(S(=O)(=O)N(C)c2ccccc2)cc1,1.07
22,CC(C)NS(=O)(=O)c1ccc(CCC(=O)Nc2ccc3c(c2)OCO3)cc1,-0.224
23,COc1cccc(CN(C)CC(=O)NC(=O)NCc2ccccc2)c1,0.16

row,SMILES,z-score
1,CCOC(=O)C1CCCN(C(=O)c2cnn3c(C(F)(F)F)cc(-c4ccccc4)nc23)C1 (configuration not stated),-2.11
2,CC(C)c1ccc(-c2c(C#N)c(N)nc(SCC(=O)N3CCCCC3)c2C#N)cc1,-0.019
3,O=C(c1ccco1)N1CCN(C(=O)C2CCN(S(=O)(=O)c3cccc4nsnc34)CC2)CC1,0.0379
4,CC(C)n1c(O)c(N=NC(=O)c2ccccc2NS(=O)(=O)c2cccs2)c2ccccc21,-0.411
5,CCN(CC)C(=O)CSc1nc2ncccc2[nH]1,1.1
6,Cc1cc(C)c(OCCCCCNCCO)c(C)c1,1.43
7,Cc1nn2c(NCCCN3CCOCC3)c3c(nc2c1-c1ccccc1)CCC3,-0.0116
8,N#C/C(=C\c1ccco1)C(=O)NCC1CCCO1 (configuration not stated),-0.0138
9,O=C(CSc1c[nH]c2ccccc12)NCC1CCCO1 (configuration not stated),-0.0605
10,CCCn1nnnc1NC(=O)c1cc(Cl)ccc1Cl,0.462
11,O=c1c2cc(Cl)ccc2[nH]c(=S)n1Cc1cccs1,4.2 (active)
12,Cc1cccc(-n2c(SCc3cc(=O)n4ccsc4n3)nc3ccccc3c2=O)c1,-0.276
13,CCOc1cccc(CNCCO)c1OCc1ccc(Cl)cc1Cl,0.93
14,CCOC(=O)c1c(C=O)c(C)n(Cc2ccc(Cl)cc2)c1C,0.0766
15,O=C(O)CCc1ccc(-c2ccc(F)cc2)n1NC(=O)c1ccco1,0.168
16,CCOC(=O)C1=C(C)NC(=O)NC1c1cccnc1 (configuration not stated),0.62
17,CNC(=O)CCCCCNS(=O)(=O)c1ccc(C)cc1,0.0156
18,COc1ccc2nc(NC(=O)CSc3nnc(N)s3)sc2c1,0.075
19,O=C(CSc1nc2ccccc2[nH]1)N=Nc1c(O)[nH]c2ccccc12,-0.572
20,Cc1ccc(C2c3c(oc4ccccc4c3=O)C(=O)N2CCCN2CCOCC2)o1 (configuration not stated),0.634
21,O=C(OC(C(=O)NCC1CCCO1)c1ccc(F)cc1)c1cccs1 (configuration not stated),-0.0339
22,CCN(c1ccccc1)S(=O)(=O)c1ccc(C(=O)Oc2ccc(C(C)=O)cc2)cc1,-0.819
23,CC(=O)c1cnn(-c2cc(Oc3cccc(C)c3)ncn2)c1C,2.24

row,SMILES,z-score
1,CCC(COC(=O)Nc1cccc(C)c1C)NC(=O)OCC(C)C (configuration not stated),-0.549
2,CCOc1ccccc1C(=O)N[C@H](C(=O)Nc1nc2c(s1)CCCC2)C(C)C,0.39
3,COC(=O)c1cc(=O)nc2sccn12,-0.417
4,Cn1ncc(C#N)c1NC(=O)c1cc(-c2ccccc2Cl)on1,0.559
5,Cn1cc(S(=O)(=O)CC(=O)Nc2ccc(Br)cc2)c2ccccc21,-0.0267
6,CCCCn1c(N)c(C(=S)NC(=O)CC(C)C)c(=O)n(C)c1=O,3.59 (active)
7,CC1=CC(=O)C=C(C)C1=NOS(=O)(=O)c1ccccc1,0.257
8,CCOC(=O)C1=C(C)NC(=O)C(C(N)=O)C12CCCC2 (configuration not stated),-0.24
9,O=C(Nc1ccc2c(c1)CCC2)C1COc2ccccc2O1 (configuration not stated),0.9
10,CCOc1ccccc1N1CCN(C(=S)Nc2ccc(S(N)(=O)=O)cc2)CC1,-0.356
11,CC(C)(C)OC(=O)COc1cc(O)c2c(=O)cc(-c3ccccc3)oc2c1,4.76 (active)
12,O=C(Cc1cccs1)Nc1ccc(Cl)cc1,0.318
13,COc1ccc2nc(N=Nc3ccc(N(C)C)cc3)sc2c1,0.141
14,COc1ccccc1N1CCN(CC(=O)Nc2cc(F)ccc2C)CC1,0.0403
15,Fc1ccccc1NC(=S)NNc1ncc(C(F)(F)F)cc1Cl,1.37
16,CCn1c(CCn2ccnc2C)n[nH]c1=S,0.253
17,CC(C)CCn1c(CN2CCN(Cc3ccccc3)CC2)nc2c1c(=O)n(C)c(=O)n2C,0.709
18,Cc1ccc(-c2nnc3n2CCCCC3)cc1,0.0634
19,c1ccc(-n2cccc2CNC2CCCCC2)cc1,2.02
20,COc1ccc(S(=O)(=O)N(CCc2ccccc2)CC(=O)NC(C)C)cc1,-0.387
21,COc1ccc(C)cc1NC(=S)NNC(=O)c1ccccc1Cl,0.678
22,CCn1c(=S)[nH]c2cc(C(=O)OC)ccc2c1=O,7.77 (active)
23,COc1ccc(C(C)N2CC34C=CC(O3)C(C(=O)O)C4C2=O)cc1 (configuration not stated),0.302

row,SMILES,z-score
1,Clc1ccc(CSc2nnc(-c3ccccn3)n2Cc2ccco2)c(Cl)c1,0.104
2,Cc1cc(C)nc(NC(=O)CCC2CCCC2)c1,-0.0409
3,Cc1ccc2c(Cl)cc(Cl)c(OCC(=O)Nc3cccc(S(=O)(=O)N(C)C)c3)c2n1,0.415
4,CC(=C1C(=O)c2ccccc2C1=O)N1CCN(Cc2ccccc2)CC1,-0.06
5,COC(=O)c1[nH]c2ccc(C)cc2c1NC(=O)CCN1CCN(Cc2ccc3c(c2)OCO3)CC1,9.23 (active)
6,CC(/C=N/NC(=O)c1ccc(CN2c3cccc4cccc(c34)S2(=O)=O)cc1)c1ccccc1 (configuration not stated),-0.557
7,O=C(Oc1c(Cl)cc(Cl)c2cccnc12)c1ccco1,3.13 (active)
8,Cc1cccc(-n2c(C)n[nH]c2=S)c1,-0.139
9,CCN(CC)CC(=O)Nc1ccc2c(c1)Nc1ccccc1CC2,2.49
10,CCCCN1C2=C(C(=O)CCC2)C(c2ccc(Cl)c(Cl)c2)C2=C1c1ccccc1C2=O (configuration not stated),-0.878
11,Fc1cccc2sc(Nc3nc4cc5c(cc4s3)OCCO5)nc12,2.25
12,O=C(NC(=S)N1CCCCCC1)C1CC1,0.000532
13,CCOC(=O)c1cc2c(nc1N)CC(C)(C)OC2,-0.353
14,Cc1ccc(/C=C/C(=O)N2CCN(c3cccc(C(F)(F)F)c3)CC2)cc1,-0.0624
15,O=C(COc1ccccc1)NC(=S)Nc1ccc2c3c(cccc13)CC2,4.29 (active)
16,OCCNCCCOc1ccc(Cl)cc1Br,0.496
17,CCOC(=O)C1=C(C)NC(C)=C(C(=O)OCC)C1C(=O)OCC(=O)N1c2ccccc2CC1C (configuration not stated),2.55
18,C=C(C)C1CC=C(C)/C(=N\NC(=S)Nc2ccc(C)cc2)C1 (configuration not stated),0.799
19,CCCOc1ccc(C(=O)N2CCN(c3ccc(N)cc3Cl)CC2)cc1,-0.235
20,C/C=C/Cn1c(Br)nc2c1c(=O)n(C)c(=O)n2C,1.47
